This note sets out measurements from ChEMBL document CHEMBL2218924, “A broad activity screen in support of a chemogenomic map for kinase signalling research and drug discovery” (Biochem J, 2013).

In experiment [1] the target is Focal adhesion kinase 1 (Homo sapiens) (UniProt Q05397). Particulars: at 10 µM.
The target of experiment [2] is Fibroblast growth factor receptor 1 (Homo sapiens) (UniProt P11362). Particulars: at 1 µM.
Experiment [3] has the same target. Particulars: at 10 µM.
Experiment [4] concerns the target Fibroblast growth factor receptor 2 (Homo sapiens) (UniProt P21802). Particulars: at 1 µM.
For experiment [5] the target is unchanged. Particulars: at 10 µM.
For experiment [6], the target named is Fibroblast growth factor receptor 3 (Homo sapiens) (UniProt P22607). Conditions: at 1 µM.
Chain of Fibroblast growth factor receptor 3 (Homo sapiens) (P22607 23-806 limits assumed): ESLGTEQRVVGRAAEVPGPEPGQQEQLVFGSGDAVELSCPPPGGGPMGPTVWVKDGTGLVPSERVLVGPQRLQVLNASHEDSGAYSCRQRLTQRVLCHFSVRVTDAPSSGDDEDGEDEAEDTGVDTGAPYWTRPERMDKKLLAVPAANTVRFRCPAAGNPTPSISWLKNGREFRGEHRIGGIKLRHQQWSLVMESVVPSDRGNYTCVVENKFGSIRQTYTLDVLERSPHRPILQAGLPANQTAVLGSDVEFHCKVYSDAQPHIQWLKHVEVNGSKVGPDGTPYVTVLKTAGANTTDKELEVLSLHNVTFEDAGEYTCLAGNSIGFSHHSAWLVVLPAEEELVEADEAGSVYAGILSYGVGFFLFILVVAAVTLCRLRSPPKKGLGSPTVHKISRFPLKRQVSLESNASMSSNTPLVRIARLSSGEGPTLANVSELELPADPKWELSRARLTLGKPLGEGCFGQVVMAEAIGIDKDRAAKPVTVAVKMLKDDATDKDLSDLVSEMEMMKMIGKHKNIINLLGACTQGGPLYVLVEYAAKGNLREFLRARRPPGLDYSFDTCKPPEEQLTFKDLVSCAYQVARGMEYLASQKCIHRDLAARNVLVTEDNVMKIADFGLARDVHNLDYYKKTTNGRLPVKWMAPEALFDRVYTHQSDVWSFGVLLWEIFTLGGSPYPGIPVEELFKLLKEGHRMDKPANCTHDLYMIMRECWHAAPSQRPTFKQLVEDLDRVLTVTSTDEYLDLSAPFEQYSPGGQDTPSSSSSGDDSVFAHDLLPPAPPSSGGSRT
Experiment [7] shares this target. Conditions: at 10 µM.
Experiment [8] concerns the target Fibroblast growth factor receptor 4 (Homo sapiens) (UniProt P22455). Particulars: at 1 µM.
For experiment [9] the target is unchanged. Particulars: at 10 µM.
Experiment [10] addresses Tyrosine-protein kinase Fer (Homo sapiens) (UniProt P16591). Conditions: at 1 µM.

Chain of Focal adhesion kinase 1 (Homo sapiens) (Q05397 2-1052 limits assumed): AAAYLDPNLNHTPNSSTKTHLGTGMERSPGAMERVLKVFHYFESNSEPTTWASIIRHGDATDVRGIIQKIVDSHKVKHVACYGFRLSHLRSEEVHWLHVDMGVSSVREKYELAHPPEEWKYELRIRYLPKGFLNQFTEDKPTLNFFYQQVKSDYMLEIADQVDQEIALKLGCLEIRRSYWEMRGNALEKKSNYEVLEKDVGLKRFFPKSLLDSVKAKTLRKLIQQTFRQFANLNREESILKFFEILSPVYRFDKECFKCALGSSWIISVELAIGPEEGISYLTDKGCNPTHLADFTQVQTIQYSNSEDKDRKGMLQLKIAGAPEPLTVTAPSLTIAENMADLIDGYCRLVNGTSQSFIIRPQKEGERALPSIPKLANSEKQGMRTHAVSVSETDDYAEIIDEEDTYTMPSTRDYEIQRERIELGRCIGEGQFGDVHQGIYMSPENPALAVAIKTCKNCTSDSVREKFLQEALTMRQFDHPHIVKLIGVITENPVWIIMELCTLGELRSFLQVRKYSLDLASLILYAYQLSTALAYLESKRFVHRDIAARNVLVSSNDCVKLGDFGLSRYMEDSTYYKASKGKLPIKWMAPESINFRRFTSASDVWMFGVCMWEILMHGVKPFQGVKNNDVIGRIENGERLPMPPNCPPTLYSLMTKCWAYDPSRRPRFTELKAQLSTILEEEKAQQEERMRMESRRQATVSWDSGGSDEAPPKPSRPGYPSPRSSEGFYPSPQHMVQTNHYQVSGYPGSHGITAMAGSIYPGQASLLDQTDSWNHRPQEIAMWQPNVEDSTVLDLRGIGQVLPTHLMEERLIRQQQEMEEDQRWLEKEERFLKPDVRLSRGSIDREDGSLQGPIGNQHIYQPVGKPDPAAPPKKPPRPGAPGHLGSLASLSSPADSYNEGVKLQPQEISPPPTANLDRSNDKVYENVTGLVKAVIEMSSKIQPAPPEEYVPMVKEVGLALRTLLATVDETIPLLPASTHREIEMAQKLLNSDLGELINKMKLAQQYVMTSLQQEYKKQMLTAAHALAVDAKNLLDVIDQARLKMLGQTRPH
Chain of Fibroblast growth factor receptor 4 (Homo sapiens) (P22455 22-802 limits assumed): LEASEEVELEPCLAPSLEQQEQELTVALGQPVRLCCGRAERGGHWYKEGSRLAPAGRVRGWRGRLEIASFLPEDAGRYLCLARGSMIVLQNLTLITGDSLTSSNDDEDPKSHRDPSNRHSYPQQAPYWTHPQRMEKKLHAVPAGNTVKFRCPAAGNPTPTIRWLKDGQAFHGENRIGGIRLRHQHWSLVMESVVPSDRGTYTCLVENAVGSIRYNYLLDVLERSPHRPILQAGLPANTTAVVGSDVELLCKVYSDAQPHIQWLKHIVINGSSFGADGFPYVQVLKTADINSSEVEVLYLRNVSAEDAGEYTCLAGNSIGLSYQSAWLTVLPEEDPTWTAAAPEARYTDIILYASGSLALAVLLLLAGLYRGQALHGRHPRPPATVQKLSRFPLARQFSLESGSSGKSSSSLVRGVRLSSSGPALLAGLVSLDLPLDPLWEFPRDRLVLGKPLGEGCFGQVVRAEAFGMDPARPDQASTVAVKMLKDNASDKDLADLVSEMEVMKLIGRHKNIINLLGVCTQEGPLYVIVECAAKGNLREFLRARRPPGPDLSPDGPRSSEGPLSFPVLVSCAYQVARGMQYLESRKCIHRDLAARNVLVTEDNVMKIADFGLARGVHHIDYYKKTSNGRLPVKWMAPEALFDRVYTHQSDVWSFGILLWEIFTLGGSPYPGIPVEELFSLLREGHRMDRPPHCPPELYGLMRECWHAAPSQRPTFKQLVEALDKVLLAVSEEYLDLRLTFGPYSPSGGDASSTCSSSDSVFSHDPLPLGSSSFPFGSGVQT
Chain of Tyrosine-protein kinase Fer (Homo sapiens) (P16591 whole entry, looked up): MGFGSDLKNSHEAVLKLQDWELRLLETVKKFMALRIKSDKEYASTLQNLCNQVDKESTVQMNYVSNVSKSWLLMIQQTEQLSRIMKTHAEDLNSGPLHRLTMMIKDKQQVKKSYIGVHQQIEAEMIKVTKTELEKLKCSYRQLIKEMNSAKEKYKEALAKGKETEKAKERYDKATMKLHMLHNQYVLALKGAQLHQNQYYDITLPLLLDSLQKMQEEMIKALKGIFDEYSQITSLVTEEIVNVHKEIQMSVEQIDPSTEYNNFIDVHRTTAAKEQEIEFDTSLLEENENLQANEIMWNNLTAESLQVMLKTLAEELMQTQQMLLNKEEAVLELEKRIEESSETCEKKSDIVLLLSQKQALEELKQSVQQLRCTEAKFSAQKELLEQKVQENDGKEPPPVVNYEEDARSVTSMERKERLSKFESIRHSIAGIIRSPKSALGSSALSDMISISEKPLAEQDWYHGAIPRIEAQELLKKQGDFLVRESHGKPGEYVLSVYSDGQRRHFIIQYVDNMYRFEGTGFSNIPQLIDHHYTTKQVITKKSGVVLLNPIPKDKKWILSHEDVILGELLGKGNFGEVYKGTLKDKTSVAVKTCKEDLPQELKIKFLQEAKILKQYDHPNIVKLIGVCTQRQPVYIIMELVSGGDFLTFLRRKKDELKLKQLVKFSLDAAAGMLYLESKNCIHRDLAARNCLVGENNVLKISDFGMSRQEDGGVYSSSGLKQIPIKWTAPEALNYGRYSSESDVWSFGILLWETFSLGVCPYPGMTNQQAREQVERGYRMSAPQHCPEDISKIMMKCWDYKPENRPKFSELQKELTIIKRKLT
Chain of Fibroblast growth factor receptor 1 (Homo sapiens) (P11362 22-822 limits assumed): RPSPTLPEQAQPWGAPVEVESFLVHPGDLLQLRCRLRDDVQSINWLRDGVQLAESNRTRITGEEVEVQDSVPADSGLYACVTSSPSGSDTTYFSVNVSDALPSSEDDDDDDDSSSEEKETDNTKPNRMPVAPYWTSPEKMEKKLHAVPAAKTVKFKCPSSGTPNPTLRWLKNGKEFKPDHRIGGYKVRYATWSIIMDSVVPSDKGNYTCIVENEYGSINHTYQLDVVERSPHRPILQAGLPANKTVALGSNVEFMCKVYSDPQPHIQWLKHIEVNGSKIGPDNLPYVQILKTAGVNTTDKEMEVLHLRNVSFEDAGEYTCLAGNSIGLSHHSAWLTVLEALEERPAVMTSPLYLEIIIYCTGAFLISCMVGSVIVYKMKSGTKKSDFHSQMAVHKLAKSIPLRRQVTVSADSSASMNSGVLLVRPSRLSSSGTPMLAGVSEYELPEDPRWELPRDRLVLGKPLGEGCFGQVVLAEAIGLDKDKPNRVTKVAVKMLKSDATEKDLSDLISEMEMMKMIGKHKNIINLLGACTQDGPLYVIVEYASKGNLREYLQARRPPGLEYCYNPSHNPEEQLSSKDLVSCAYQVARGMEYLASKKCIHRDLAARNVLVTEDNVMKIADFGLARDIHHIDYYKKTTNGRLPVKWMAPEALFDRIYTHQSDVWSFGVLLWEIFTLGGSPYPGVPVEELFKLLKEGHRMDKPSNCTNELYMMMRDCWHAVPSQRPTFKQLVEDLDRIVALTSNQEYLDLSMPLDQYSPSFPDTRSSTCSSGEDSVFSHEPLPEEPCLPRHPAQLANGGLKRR
Chain of Fibroblast growth factor receptor 2 (Homo sapiens) (P21802 22-821 limits assumed): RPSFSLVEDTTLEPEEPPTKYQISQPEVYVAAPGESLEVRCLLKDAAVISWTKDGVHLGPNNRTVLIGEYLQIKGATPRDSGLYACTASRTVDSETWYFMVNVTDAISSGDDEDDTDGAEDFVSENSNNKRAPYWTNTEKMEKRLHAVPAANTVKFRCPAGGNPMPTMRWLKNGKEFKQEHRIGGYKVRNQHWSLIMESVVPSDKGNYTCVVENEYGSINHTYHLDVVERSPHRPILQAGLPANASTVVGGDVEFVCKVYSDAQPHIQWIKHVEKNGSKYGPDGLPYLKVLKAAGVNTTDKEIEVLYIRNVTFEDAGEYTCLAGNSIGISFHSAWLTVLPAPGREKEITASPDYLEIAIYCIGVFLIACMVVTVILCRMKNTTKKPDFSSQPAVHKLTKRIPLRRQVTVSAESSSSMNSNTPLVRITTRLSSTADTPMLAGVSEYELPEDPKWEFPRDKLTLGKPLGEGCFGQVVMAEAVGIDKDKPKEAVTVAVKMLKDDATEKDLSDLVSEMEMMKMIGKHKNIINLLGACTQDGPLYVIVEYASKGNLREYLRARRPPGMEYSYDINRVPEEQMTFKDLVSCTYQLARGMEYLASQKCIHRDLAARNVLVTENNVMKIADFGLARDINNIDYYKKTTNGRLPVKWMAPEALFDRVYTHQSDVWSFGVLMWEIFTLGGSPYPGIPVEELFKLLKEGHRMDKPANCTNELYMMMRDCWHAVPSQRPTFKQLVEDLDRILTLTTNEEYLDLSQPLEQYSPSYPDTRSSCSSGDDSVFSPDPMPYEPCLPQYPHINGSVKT

`Cn1cnc2cc3c(Nc4cccc(Br)c4)ncnc3cc21`: the residual activity – broadly, the signal under treatment as a percentage of the control signal – in experiment [1] came out at 93%; in experiment [2] it was 74%; in experiment [3], 43%; in experiment [4] it was 92%; in experiment [5], 89%; in [6], 102%. Moreover, the residual activity in [7] amounted to 97%; in experiment [8], 127%; in [9], 96%; in experiment [10] it was 115%.

As for `CNc1cc2c(Nc3cccc(Br)c3)ncnc2cn1`, the residual activity in experiment [1] stood at 82%; in experiment [2] it was 102%; in experiment [3], 66%; in [4] it was 89%; in experiment [5], 88%; in experiment [6], 90%. The residual activity in experiment [7] came out at 100%; in experiment [8], 109%; in [9] it was 86%; in experiment [10], 105%.

In the case of `O=C1NC(=O)c2cc(Nc3ccc(F)cc3)c(Nc3ccc(F)cc3)cc21`, the residual activity worked out at 89% in experiment [1]; 85% in experiment [2]; 135% in [3]; 101% in experiment [4]; 82% in [5]; 114% in experiment [6]. Moreover, the residual activity in experiment [7] turned out to be 103%; in experiment [8], 142%; in experiment [9], 93%; in experiment [10], 109%.

In the case of `CCC(=O)Nc1ccc2ncnc(Nc3cccc(Br)c3)c2c1`, the residual activity in experiment [1] stood at 95%; in experiment [2] it was 108%; in [3] it was 84%; in experiment [4] it was 105%; in experiment [5], 99%; in experiment [6], 118%. For the same compound, the residual activity in experiment [7] amounted to 123%; in [8], 120%; in experiment [9] it was 100%; in [10] it was 106%.

`Oc1n[nH]c2nnc(-c3c(-c4ccccc4)nn4ccccc34)cc12`: the residual activity in experiment [1] is 91%; in experiment [2] it was 108%; in experiment [3], 92%; in [4] it was 95%; in experiment [5], 91%; in experiment [6], 97%. Besides, the residual activity in experiment [7] is 102%; in experiment [8] it was 115%; in [9] it was 90%; in experiment [10] it was 96%.

Take `O=C1NC(=O)/C(=C/c2ccc3c(c2)OC(F)(F)O3)S1`: the residual activity came to 95% in experiment [1]; 116% in experiment [2]; 99% in [3]; 92% in experiment [4]; 101% in experiment [5]; 111% in [6]. Further, the residual activity in [7] was found to be 112%; in experiment [8] it was 116%; in experiment [9], 94%; in experiment [10] it was 107%.

Consider `O=C(Nc1cccc(Nc2nccc(Nc3cccc(C(F)(F)F)c3)n2)c1)C1CC1`, for which the residual activity came to 10% in [1]; 69% in experiment [2]; 8% in [3]; 99% in [4]; 37% in experiment [5]; 83% in experiment [6]. Moreover, the residual activity was 91% in experiment [7], 108% in experiment [8], 63% in experiment [9] and 124% in [10].

As for `Cc1cc(Nc2nc(-c3ccccc3)nc3ccccc23)n[nH]1`, the residual activity was determined as 7% in experiment [1]; 4% in experiment [2]; 2% in [3]; 24% in experiment [4]; 2% in experiment [5]; 34% in experiment [6]. Further, the residual activity in experiment [7] came out at 4%; in experiment [8], 106%; in experiment [9], 72%; in experiment [10], 43%.

Turning to `O=C(O)c1ccc2c3c1cccc3c(=O)n1c3ccccc3nc21`, the residual activity in experiment [1] was found to be 100%; in experiment [2], 94%; in [3], 75%; in experiment [4], 110%; in experiment [5], 78%; in experiment [6] it was 98%. The residual activity in [7] stood at 92%; in experiment [8], 112%; in experiment [9], 96%; in experiment [10], 81%.

Turning to `Oc1ccc(Nc2nc(-c3ccc(Cl)cc3)cs2)cc1`, the residual activity in experiment [1] was determined as 94%; in experiment [2], 128%; in experiment [3], 86%; in [4], 119%; in [5], 93%; in experiment [6], 132%. The residual activity in experiment [7] was determined as 137%; in experiment [8], 125%; in experiment [9], 118%; in [10] it was 94%.

Turning to `CC(C)n1cnc2/c(=N/c3cccc(Cl)c3)nc(NCCO)[nH]c21`, the residual activity in experiment [1] was 11%; in experiment [2], 87%; in [3], 19%; in experiment [4] it was 101%; in experiment [5], 37%; in experiment [6], 106%. For the same compound, the residual activity in [7] came out at 59%; in experiment [8], 114%; in [9], 110%.

Take `NC(=O)c1ccc2[nH]c(-c3ccc(Oc4ccc(Cl)cc4)cc3)nc2c1`: the residual activity was 65% in [1]; 118% in [2]; 101% in experiment [3]; 108% in experiment [4]; 103% in [5]; 129% in experiment [6]. Further, the residual activity in experiment [7] is 132%; in experiment [8], 123%; in [9], 126%; in [10], 95%.

Take `O=c1cc(-c2cccc3c2Sc2ccccc2S3)oc(N2CCOCC2)c1`: the residual activity in experiment [1] worked out at 116%; in experiment [2] it was 120%; in [3] it was 95%; in experiment [4], 106%; in experiment [5], 81%; in experiment [6], 112%. Further, the residual activity in experiment [7] was found to be 84%; in experiment [8], 104%; in [9] it was 88%; in [10] it was 115%.

Consider `Cc1ccc(NC2=CC(=O)c3sc(C)nc3C2=O)cc1`, for which the residual activity was 99% in [1]; 106% in experiment [2]; 112% in experiment [3]; 100% in experiment [4]; 92% in [5]; 107% in experiment [6]. Further, the residual activity in [7] worked out at 118%; in experiment [8], 101%; in experiment [9], 90%; in experiment [10] it was 92%.

Turning to `CCOc1cc2ncnc(Nc3cccc(Br)c3)c2cc1OCC`, the residual activity was 79% in experiment [1]; 66% in [2]; 18% in experiment [3]; 98% in experiment [4]; 88% in experiment [5]; 92% in experiment [6]. Besides, the residual activity in experiment [7] is 85%; in experiment [8] it was 111%; in [9], 92%; in experiment [10] it was 116%.

Turning to `O=[N+]([O-])c1ccc(-c2nc(-c3ccc(F)cc3)c(-c3ccncc3)[nH]2)cc1`, the residual activity in experiment [1] was 102%; in experiment [2] it was 102%; in experiment [3] it was 82%; in [4] it was 112%; in [5], 99%; in experiment [6], 109%. The residual activity is 99% in [7], 122% in [8], 92% in experiment [9] and 100% in [10].
